According to the supplement of paper PMC6607015:
Counter-ions that a name gives are not always drawn.

Assays:
Conditions in all cases: compound concentration in added solution (µM; 5 µl added to 20 µl cells): 10; 18 h
A431 [1] = assay: LBPA endosome anti-LBPA integrated intensity (sum per cell), Z-score; higher = more LBPA staining
How it was run: (§1)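 The data are Z-scores, normalised in AcuityXpress, of integrated LBPA or filipin intensity in each cell, either whole-cell or restricted to LBPA endosomes. HeLa MZ or A431 cells, 3,500 per well in 20 µl, were seeded onto 5 µl of 10 µM compound solution in duplicate 384-well plates and incubated 18 h. Fixed cells were stained and imaged, with intensities extracted by MetaXpress segmentation.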

HeLa MZ [2] = assay: as above
How it was run: as §1

A431 [3] = assay: whole-cell filipin (free cholesterol) integrated intensity, Z-score; higher = more cholesterol staining
How it was run: as §1

HeLa MZ [4] = assay: as above
How it was run: as §1

A431 [5] = assay: filipin (cholesterol) integrated intensity within LBPA endosomes, Z-score; higher = more cholesterol in LBPA endosomes
How it was run: as §1

HeLa MZ [6] = assay: as above
How it was run: as §1

Compound	LBPA endosome anti-LBPA integrated intensity (z-score) (A431 [1])	LBPA endosome anti-LBPA integrated intensity (z-score) (HeLa MZ [2])	whole-cell filipin (z-score) (A431 [3])	whole-cell filipin (z-score) (HeLa MZ [4])	filipin (z-score) (A431 [5])	filipin (z-score) (HeLa MZ [6])
CN1[C@@H]2C[C@@H](OC(=O)[C@H](CO)c3ccccc3)C[C@H]1[C@@H]1O[C@@H]12 [Scopolamine hydrochloride]	-0.422	-0.0951	-0.247	0.118	-0.45	-0.0653
CC(=O)[C@H]1CC[C@H]2[C@@H]3CC[C@H]4C[C@H](O)CC[C@]4(C)[C@H]3C(=O)C[C@]12C [Alfaxalone]	1.82	1.23	0.358	-0.273	0.378	-0.0632
CCC(C)C1O[C@]2(C=C[C@@H]1C)C[C@@H]1CC(C/C=C(\C)[C@@H](OC3C[C@H](OC)[C@@H](OC4C[C@H](OC)[C@@H](O)[C@H](C)O4)[C@H](C)O3)[C@@H](C)/C=C/C=C3\COC4[C@H](O)C(C)=CC(C(=O)O1)[C@]34O)O2 (some centres not stated) [Avermectin B1a]	-0.178	0.136	-0.0649	0.727	-0.285	-0.0937
COc1ccc2c(c1)[C@]13CCCC[C@@H]1[C@H](C2)N(C)CC3 [Dextromethorphan hydrobromide monohydrate]	-0.375	0.494	-0.0383	0.286	-0.149	0.237
NC(=O)CN1CCCC1=O [Piracetam]	-0.558	-0.0728	-0.653	-0.301	-0.56	-0.514
CCNC1(c2cccs2)CCCCC1=O (configuration not stated) [Tiletamine hydrochloride]	-0.499	-0.0498	-0.0108	-0.435	-0.475	-0.463
C[C@]12CCC(=O)C(O)=C1CC[C@@H]1[C@@H]2CC[C@]2(C)C(=O)CC[C@@H]12 [Formestane]	1.1	1.9	2.53	2.23	2.1	1.15
CC1OC(OC2/C=C/C=C/C=C/C=C/CC/C=C/C=C/[C@H](C)[C@@H](O)[C@@H](C)[C@H](C)OC(=O)CC(O)CC(O)CC(O)CCC(O)C(O)C[C@]3(O)CC(O)C(C(=O)O)C(C2)O3)C(O)C(N)C1O (some centres not stated) [Nystatine]	-0.00963	0.129	0.146	0.0497	-0.136	-0.223
CC(=O)O[C@H]1CC[C@@]2(C)C(=CC[C@@H]3[C@@H]2CC[C@]2(C)C(=O)CC[C@@H]32)C1 [Dehydroisoandosterone 3-acetate]	-0.242	-0.00203	0.0526	0.0333	-0.136	-0.214
C[C@]12CCC(=O)C=C1C=C[C@@H]1[C@@H]2CC[C@@]2(C)[C@H]1CC[C@@]2(O)CCC(=O)O [Canrenoic acid potassium salt]	-0.568	-1.1	-1.15	-1.15	-0.611	-0.819
CCN[C@@H](C)Cc1cccc(C(F)(F)F)c1 [Dexfenfluramine hydrochloride]	-0.18	-0.965	-0.95	-0.721	-0.444	-0.703
CC(N)C(O)c1ccccc1 (configuration not stated) [Phenylpropanolamine hydrochloride]	-0.541	-1.1	-0.689	-0.0866	-0.502	-0.451
NCC(O)c1ccc(O)cc1 (racemic) [(+,-)-Octopamine hydrochloride]	-0.262	0.0629	-0.464	-0.485	-0.407	-0.291
CC[C@@H](C(N)=O)N1CCCC1=O [Levetiracetam]	-0.634	-1.5	-0.363	0.0516	-0.585	-0.523
CC(=O)OCC(=O)[C@H]1CC[C@H]2[C@@H]3CC[C@H]4C[C@H](O)CC[C@]4(C)[C@H]3C(=O)C[C@]12C [Alfadolone acetate]	0.719	1.43	0.996	0.815	0.478	0.736
COP(=O)(OC)C(O)C(Cl)(Cl)Cl (configuration not stated) [Trichlorfon]	-0.479	-0.711	-1.16	-1.48	-0.56	-0.592
CC(=O)OC1CN2CCC1CC2 (configuration not stated) [Aceclidine Hydrochloride]	-0.622	-1.07	-0.642	0.0664	-0.61	-0.54
CCC(=O)O[C@@](Cc1ccccc1)(c1ccccc1)[C@@H](C)CN(C)C [Levopropoxyphene napsylate]	-0.308	-0.465	0.489	0.709	0.194	-0.129
O=c1[nH]c2ccccc2n1C1CCN(CCCC(c2ccc(F)cc2)c2ccc(F)cc2)CC1 [Pimozide]	0.798	0.814	0.271	-0.393	0.65	0.34
O=C(O)CCCc1ccc(N(CCCl)CCCl)cc1 [Chlorambucil]	-0.184	1.86	1.33	2.72	-0.393	-0.471
Oc1cc(Cl)ccc1Oc1ccc(Cl)cc1Cl [Triclosan]	-0.463	0.177	-0.0345	3.99	-0.336	-0.129
NCCCNCCSP(=O)(O)O [Amifostine]	-0.621	-1	-0.901	-0.742	-0.572	-0.603
CC[C@@H](CO)NC(=O)[C@@H]1C=C2c3cccc4[nH]cc(c34)C[C@H]2N(C)C1 [Methylergometrine maleate]	-0.539	-1.25	-0.649	-0.308	-0.495	-0.637
CNCC(O)c1ccc(O)cc1 (racemic) [(+,-)-Synephrine]	-0.271	-0.444	0.673	-0.00115	-0.481	-0.576

Compound	LBPA endosome anti-LBPA integrated intensity (z-score) (A431 [1])	LBPA endosome anti-LBPA integrated intensity (z-score) (HeLa MZ [2])	whole-cell filipin (z-score) (A431 [3])	whole-cell filipin (z-score) (HeLa MZ [4])	filipin (z-score) (A431 [5])	filipin (z-score) (HeLa MZ [6])
COc1ccc(CCN2CCC(Nc3nc4ccccc4n3Cc3ccc(F)cc3)CC2)cc1 [Astemizole]	–	-0.627	–	-1.11	–	2.12
CC(=O)OCC1=C(C(=O)O)N2C(=O)[C@@H](N)[C@H]2SC1 [Cephalosporanic acid, 7-amino]	-0.605	-1.08	-0.806	-0.877	-0.581	-0.604
O=C(NCNC(=O)NC1C(=O)NC(=O)N1CO)NC1C(=O)NC(=O)N1CO (configuration not stated) [Imidurea]	-0.433	0.0233	-0.35	-0.63	-0.459	-0.511
CCCN1C[C@H](CSC)C[C@@H]2c3cccc4[nH]cc(c34)C[C@H]21 [Pergolide mesylate]	2.35	1.89	-0.261	-0.788	0.495	0.499
C=C1CC[C@@]2(O)[C@H]3Cc4ccc(O)c5c4[C@@]2(CCN3CC2CC2)[C@H]1O5 [Nalmefene hydrochloride]	-0.278	0.776	-0.193	-0.0735	-0.304	0.0741
CC(NC(C)(C)C)C(=O)c1cccc(Cl)c1 (configuration not stated) [Bupropion hydrochloride]	-0.577	-0.652	-0.448	-0.134	-0.453	-0.438
C#C[C@]1(O)CC[C@H]2[C@@H]3CCC4=CC(=O)CC[C@]4(C)[C@H]3CC[C@@]21C [Ethisterone]	-0.369	-0.214	-0.635	-1.08	-0.449	-0.685
CCN(C)C(=O)Oc1cccc([C@H](C)N(C)C)c1 [Rivastigmine]	-0.438	-0.457	0.162	1.82	-0.375	-0.164
CC(C)c1cccc(C(C)C)c1O [Propofol]	-0.483	-0.0677	-0.406	-0.391	-0.506	-0.548
CCNCC(O)c1cccc(O)c1 (configuration not stated) [Etilefrine hydrochloride]	-0.181	-0.0522	0.485	-0.0907	-0.374	-0.466
NCC1(CC(=O)O)CCCCC1 [Gabapentin]	-0.54	-0.377	-0.349	-0.476	-0.52	-0.627
C[C@@]12N[C@@H](Cc3ccccc31)c1ccccc12 [(-)-MK 801 hydrogen maleate]	-0.405	0.615	-0.428	-0.298	-0.407	-0.347
CC(C)(C)NCC(O)c1ccccc1Cl (configuration not stated) [Tulobuterol]	-0.101	1.38	0.203	0.36	-0.334	-0.0322
O=P1(NCCCl)OCCCN1CCCl (configuration not stated) [Ifosfamide]	-0.43	-0.294	0.0112	-0.489	-0.396	-0.611
CCOC(=O)c1cncn1[C@H](C)c1ccccc1 [Etomidate]	-0.611	-1.14	-0.618	-0.784	-0.487	-0.672
CN1[C@@H]2CC[C@H]1C[C@@H](OC(=O)[C@H](CO)c1ccccc1)C2 [Hyoscyamine (L)]	-0.717	-1.24	-0.954	-0.599	-0.664	-0.33
O=[N+]([O-])O[C@H]1CO[C@H]2[C@@H]1OC[C@H]2O[N+](=O)[O-] [Isosorbide dinitrate]	-0.547	-1	-0.426	-0.655	-0.496	-0.471
CCCCCC[C@H]1C(=O)O[C@H](C)[C@H](NC(=O)c2cccc(NC=O)c2O)C(=O)O[C@@H](C)[C@@H]1OC(=O)CC(C)C [Antimycin A]	-0.868	-0.65	-0.217	-0.804	-0.854	-0.994
C[C@]12CC[C@H]3[C@@H](CCC4=CC(=O)CC[C@@H]43)[C@@H]1CC[C@@H]2O [Nandrolone]	-0.352	0.296	-0.14	-0.437	-0.296	-0.508
CC[C@@]1([C@@H]2O[C@@H]([C@H]3O[C@@](O)(CO)[C@H](C)C[C@@H]3C)C[C@@H]2C)CC[C@H]([C@]2(C)CC[C@]3(C[C@H](O)[C@@H](C)[C@@H]([C@@H](C)[C@@H](OC)[C@H](C)C(=O)O)O3)O2)O1 [Monensin sodium salt]	–	-0.505	–	-1.99	–	0.206
COc1ccc(C(=O)N2CCCC2=O)cc1 [Aniracetam]	-0.475	0.124	-0.904	-0.402	-0.562	-0.3
C[C@]12CC[C@@H](O)C[C@H]1CC[C@@H]1[C@@H]2CC[C@]2(C)C(=O)CC[C@@H]12 [3-alpha-Hydroxy-5-beta-androstan-17-one]	-0.153	1.16	0.209	0.519	-0.175	-0.161
O=c1c2ccccc2[se]n1-c1ccccc1 [Ebselen]	-0.435	-0.608	-0.31	-0.0059	-0.372	-0.243
O[C@@H]1CCCC[C@H]1N1CCC(c2ccccc2)CC1 [L(-)-vesamicol hydrochloride]	-0.173	1.21	0.21	0.285	-0.268	-0.0101
